Assay outcomes: PubChem, several laboratories
Most compounds without a hit are left out; they make up all but 4.3% or so of the library.
NR3A LBD binder: modulates the human NR3A ligand-binding domain; NR3A LBD differential scanning fluorimetry, Tm shift; 0% = protein alone, 100% = glycine-bound protein; Tm shift relative to glycine control, % at 25 µM; 340,000 compounds, 2.5% hits; AID 1259313;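 active = melting temperature shift of at least 10% of the positive control shift, at one fixed dose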
NadD block: inhibitors of Staphylococcus aureus NadD; purified NadD enzyme, colorimetric absorbance read-out; 360,000 compounds, 0.78% hits; inhibition, % at 20 µM; in the data active = inhibition above about 26%
rCAG binder: molecules binding r(CAG) RNA repeats | r(CAG) RNA repeat, TO-PRO-1 dye displacement fluorescence | inhibition, % at 3 µM | 370,000 compounds, 1.3% hits | AID 651821;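 active = inhibition above the plate cutoff, the mean of all test compounds on that plate plus 3 SD, cut at about 35% in these data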;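 note: higher means more dye released from RNA so lower well fluorescence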
FAS-TE inh: blocks the thioesterase domain of human fatty acid synthase; AID 602261; recombinant FAS-TE, OMFH fluorogenic substrate, fluorescence endpoint; P49327; 360,000 compounds, 0.67% hits; inhibition, % at 15 µM;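 active = compounds whose normalised, plate-corrected inhibition of enzyme fluorescence in the single-dose primary screen is 50% or more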
NadD conf: confirmation of Staphylococcus aureus NadD inhibitors; shares compounds with NadD block; purified S. aureus NadD, colorimetric enzyme assay; inhibition, % at 20 µM; 2,000 compounds, 13% hits; in the data active = inhibition mostly above about 42%, no sharp cut-off; inactive = mostly below about 42%
A number is an active result; i = inactive; nt = not tested or not shown.

SMILES	NR3A LBD binder	NadD block	rCAG binder	FAS-TE inh	NadD conf
COc1ccc(NC(=O)c2cc(-c3ccco3)nc3ccccc23)cc1S(=O)(=O)N1CCOCC1	i	30.2	i	i	66.7
CCCCCCCCOC(=O)c1c(CSC(=N)N)n(C)c2cc(Br)c(OC(C)=O)cc12	40	42	i	i	i
COC(=O)[C@]12C[C@H](CC(=O)NCCc3ccccc3OC)C(=O)N(CCC3=CCCCC3)C1=C[C@H](C(C)(C)C)O[C@@H]2C	nt	nt	i	nt	nt
O=C(Nc1c(-c2ccc(F)cc2)nc2ncccn12)c1ccccc1	nt	nt	i	nt	nt
CCSc1nnc(-c2c[nH]c3ccccc23)o1	i	i	nt	i	nt
COc1ccc(-c2csc(NC(=S)NC(=O)c3cccs3)n2)cc1Br	38.2	24.6	i	i	i
Cc1ccc(NC(=O)N2CC(C)OC(C)C2)cc1[N+](=O)[O-] (configuration not stated)	nt	nt	i	nt	nt
O=C(c1cccc(S(=O)(=O)N2CCCCC2)c1)N1CCCCC1	i	i	i	i	nt
Cc1ccccc1NC(=O)c1oc(=O)c2ccccc2c1-c1ccccc1	i	i	i	i	nt
CCC(C)n1c(=O)c(C(=O)Nc2ccccc2S(N)(=O)=O)c(O)c2ccccc21 (configuration not stated)	i	33	i	i	64
Cc1cc(-c2cc(C(=O)O)c3ccccc3n2)c(C)s1	i	57.6	i	i	i
O=C(CC1CCCC1)N[C@@H](Cc1cccnc1)C(=O)N1CCC[C@H]1C(=O)NCCc1ccccc1Cl	nt	nt	i	nt	nt
Cc1cc2nc(/C=C/c3nc4cc(C)c(C)cc4[nH]3)[nH]c2cc1C	i	31	i	i	i
Cc1cc(/C=N/NC(=O)c2cc3ccccc3o2)c(C)n1C	i	35	i	i	i
CCC(=O)Nc1ccc(C(=O)COC(=O)c2nc3nccc(C)n3n2)cc1	i	46.1	i	i	85.6
COC(=O)[C@]12C[C@H](CC(=O)NCc3ccccc3)C(=O)N(Cc3ccc4c(c3)OCO4)C1=C[C@H](C(C)C)O[C@@H]2C1CC1	nt	nt	i	nt	nt
Cc1ccc(C)c(NC(=O)c2ccccc2Sc2ccc([N+](=O)[O-])cc2Cl)c1	i	i	i	i	nt
C=C1CN(Cc2ccccc2)S(=O)(=O)c2ccccc21	i	42.3	i	i	i
N=c1c(C(=O)NCc2ccco2)cc2c(=O)n3ccccc3nc2n1Cc1ccccc1	i	32	i	i	i
O=C(CN1CCC(NC(=O)Nc2ccc(Cl)cc2)CC1)Nc1ccc2c(c1)OCCO2	nt	nt	i	nt	nt
COc1cc(/C=C(\C#N)c2nc3ccccc3[nH]2)ccc1Oc1ccc([N+](=O)[O-])cn1	i	33.3	i	i	i
Clc1cccc(Cc2c(-c3ccco3)nc3ccc(Br)cn23)c1	nt	41	i	i	i
CCN(CC)c1nc(C)nc2c1nnn2Cc1ccccc1	nt	nt	i	nt	nt
COC(=O)c1ccc(N2C(c3ccsc3)=Cc3cc4c(cc3C2CC(=O)c2ccco2)OCO4)cc1 (configuration not stated)	nt	31.4	i	i	i
COCCCNC(=O)Cn1nc(Cc2ccncc2)c2ccccc2c1=O	nt	nt	i	nt	nt
SMILES	NR3A LBD binder	NadD block	rCAG binder	FAS-TE inh	NadD conf
COc1cc(OC)cc(C2=Cc3ccccc3C(CC(C)=O)N2c2ccc(-c3cncnc3)cc2)c1 (configuration not stated)	nt	i	i	i	nt
COc1ccc(OCCCC(=O)NCCc2ccc(OC)c(OC)c2)cc1	i	i	i	i	nt
O=C(N/N=C/c1c[nH]c2ccccc12)c1cc(-c2cccc3ccccc23)n[nH]1	i	i	i	i	nt
CCN(CC)C(=O)CC[C@@H]1CC[C@]2(CCCN(Cc3ccc(Br)cc3)C2)O1	nt	nt	i	nt	nt
C[C@@H]1CN([C@H](C)CO)C(=O)c2cc(NC(=O)c3ccncc3)ccc2O[C@@H]1CN(C)C(=O)Nc1ccccc1	i	61	i	i	47
C[C@@H]1CN([C@@H](C)CO)C(=O)Cc2cc(NC(=O)Nc3cccc4ccccc34)ccc2O[C@@H]1CN(C)Cc1ccc(C(F)(F)F)cc1	13	31	i	i	i
Cc1cc(N2CCN(c3nc(-c4ccc([N+](=O)[O-])cc4)cs3)CC2)c2ccccc2n1	i	28	i	i	i
Cn1c(N)c(C(=O)COC(=O)c2cc(-c3ccccc3)nc3ccccc23)c(=O)n(Cc2ccccc2)c1=O	i	29	nt	i	i
O=C(CC1c2ccccc2C=C(c2ccsc2)N1c1ccc(-c2cccnc2)cc1)C1CC1 (configuration not stated)	nt	32.9	i	i	i
Nc1c(C(=O)c2ccccc2)sc2snc(SCC(=O)c3ccccc3)c12	i	37	i	i	i
O=C(NNC(=S)NC(=O)c1sc2ccccc2c1Cl)c1ccc(Cl)cc1	i	36	i	i	i
CCOC(=O)[C@@]12CCCC=C1N(CCc1ccc(Cl)cc1)C(=O)[C@H]2CC(=O)N1CCN(C(=O)c2ccco2)CC1	nt	nt	i	nt	nt
CC(C)C[C@H]1CNC(=S)N1CC1CCCN1C[C@H](Cc1ccccc1)N1C[C@H](Cc2ccc(O)cc2)N(CC2CCCCCC2)C1=S (some centres not stated)	29.2	31.5	i	i	i
Nc1nc(COc2ccccc2C=O)nc(Nc2ccccc2)n1	i	29.0	i	i	36.0
COc1cccc(-c2nc(-c3ccccc3)[nH]c(=O)c2C#N)c1	i	i	i	i	nt
COC(=O)[C@]12C[C@H](CC(=O)NCc3cccc(C(F)(F)F)c3)C(=O)N(Cc3cccc4ccccc34)C1=C[C@H](C(C)C)O[C@@H]2C1CC1	nt	nt	i	nt	nt
Cc1ccc(NC(=O)CC2S/C(=N/N=C/c3ccco3)NC2=O)cc1Cl (configuration not stated)	i	i	i	i	nt
CC[C@]12c3[nH]c4cc(-c5ccco5)ccc4c3CCN1C(=O)[C@@H](CC(=O)NCCC1=CCCCC1)C[C@@H]2C(=O)N1CCN(C(=O)c2ccco2)CC1	i	33	nt	i	i
Cc1ccc(S(=O)(=O)Nc2cc(C(F)(F)F)ccc2N2CCOCC2)cc1C	i	i	i	i	nt
CC(C)C[C@@H](CN1CCC[C@@H]1CN1C(=S)NC[C@@H]1Cc1ccc(O)cc1)N1C[C@H](Cc2ccc(O)cc2)N(CCc2ccccc2)C1=S	nt	39.7	i	i	i
Cc1ccc(CNC(=O)c2cc3c(=O)n4ccccc4nc3n(Cc3ccco3)c2=N)cc1	i	40	i	i	i
COc1cccc(N2[C@@H](CC(=O)O)c3cc(C(F)(F)F)ccc3S2(=O)=O)c1	i	48.8	i	i	51.5
